Assay outcomes: PubChem, National Center for Advancing Translational Sciences (NCATS)
Sampled rows, rich in hits. Any-hit rate of the full collection: about 4.8%.
ATXN viability – viability counter-screen for ATXN expression inhibitors; S2 cells (HEK-293 line with an ATXN2-luciferase reporter) viability, CellTiter-Fluor protease fluorescence, 24 h; Potency, µM (titrated, usually from 56.7 µM), usual class: cytotoxic; actives 0.49% (n = 400,000); further: potency means the concentration at half of the fitted maximal effect; nearly all actives have a fitted effect of over 40% in size
TGFb SMAD3 inh – TGF-b pathway inhibition; HepG2 CAGA-GFP TGF-b/SMAD3 reporter, GFP fluorescence, 18 h; TGF-beta stimulated, 500 pg/mL final; Potency, µM (doses to about 46.1 µM), for the others: top-dose activity, negative = inhibition, hits mostly inhibitors; actives 1.2% (n = 410,000); AID 588855; further: potency means the concentration at half of the fitted maximal effect; on the % scale 0 is the no-effect control and ±100 the full control effect; nearly all actives have a fitted effect of over 65% in size
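HEPG2 CAGA-GFP, 1000 cells/well; 2 h settle, 37 C; cpd via pin tool; TGF-b 500 pg/mL final; 18 h, 37 C; GFP imaging ex488/em500-530; %Activity normalised to -TGF-b and +DMSO controls; CRC fit, curve class.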
ATXN2 expr inh – ATXN2 expression inhibition. AID 1745845. actives 0.72% (n = 360,000). HEK-293 ATXN2-luciferase reporter, luminescence, 24 h. Potency, µM (titrated, usually from 57 µM), for the others: at the highest dose activity change, negative = inhibition, usual class: inhibitors; further: potency means the concentration at half of the fitted maximal effect; on the % scale 0 is the no-effect control and ±100 the full control effect; nearly all actives have a fitted effect of over 55% in size
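ATXN2-luciferase reporter cells (luciferase flanked by upstream and downstream ATXN2 gene portions) were treated 24 h at 37 °C with compounds at up to 57 uM. SteadyGlo luminescence gave expression; GF-AFC fluorescence gave viability.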
DRD3 antagonist – D3 dopamine receptor (human) antagonism | max response, negative = inhibition, % | actives 2.5% (n = 360,000) | AID 652054 | P35462 | D3R cells, DiscoveRx beta-arrestin luminescence, antagonist mode; hits give low values; in the data active means max response below about -50%; inconclusive means no clear call, values can overlap the other calls; further: on the % scale 0 is the no-effect control and ±100 the full control effect
Target sequence (P35462 whole entry, looked up): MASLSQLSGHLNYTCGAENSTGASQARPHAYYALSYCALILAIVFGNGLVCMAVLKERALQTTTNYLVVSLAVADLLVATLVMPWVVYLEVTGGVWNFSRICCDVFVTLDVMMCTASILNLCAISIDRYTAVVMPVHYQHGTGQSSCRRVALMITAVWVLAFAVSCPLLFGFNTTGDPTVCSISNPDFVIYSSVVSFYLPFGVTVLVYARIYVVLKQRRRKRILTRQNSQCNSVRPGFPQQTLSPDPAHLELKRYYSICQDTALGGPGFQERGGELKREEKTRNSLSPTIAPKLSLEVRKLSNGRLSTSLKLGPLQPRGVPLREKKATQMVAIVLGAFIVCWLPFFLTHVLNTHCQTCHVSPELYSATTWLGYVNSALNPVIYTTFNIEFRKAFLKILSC
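Cells plated overnight at 1500 cells/well, then exposed to library compounds with dopamine controls for 90 minutes at 37 degrees C. DiscoveRx reagent added for 30–60 minutes at room temperature; luminescence read, quantitative HTS format.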
HepG2 viability – HepG2 cytotoxicity, counter-screen for TGF-b inhibitors; HepG2 CAGA-GFP viability, ATP luminescence, 18 h; Potency, µM (doses to about 46.1 µM), without a hit: at the top dose activity change, negative = cytotoxicity, hits mostly cytotoxic; actives 0.76% (n = 410,000); AID 588856; further: potency means the concentration at half of the fitted maximal effect
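HepG2 CAGA-GFP cells (1000/well, DMEM with 1% FBS) received compound, then TGF-beta at 500 pg/mL final, and were incubated 18 hours at 37 degrees C. Viability was read by CellTiter-Glo luminescence. Media-only wells were set as complete cell-killing and DMSO as no toxicity.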
DRD3 agonist – agonists of human D3 dopamine receptor; P35462; max activation, %; actives 0.58% (n = 410,000); D3R DiscoveRx beta-arrestin cells, luminescence, 90 min; in the data active means max activation above about 30%; further: 0% is about no effect
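Cells at 1500/well, incubated overnight, then treated with pinned compounds (dopamine as control) for 90 min at 37 degrees C. DiscoveRx reagent added for 30 - 60 minutes at room temperature; luminescence read.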
An asterisk follows results filed as active. Unless noted, the call rests on the fitted dose curve; in most records, active means well fitted curve in the direction sought with a large enough effect; inconclusive means small, poorly fitted or top-dose-only effect, or another doubt; inactive means no such curve, though single readings can be large; an effect the other way counts as inactive or inconclusive.

COc1cc(CNc2ccc3[nH]c(=O)[nH]c3c2)ccc1OCc1ccc(Cl)cc1 was read as ATXN viability inconclusive, TGFb SMAD3 inh 11.2µM*, ATXN2 expr inh 4.5%, DRD3 antagonist 7.0, HepG2 viability -54.4% and DRD3 agonist 7.0.
c1ccc2[nH]ccc2c1 was read as ATXN viability inactive, ATXN2 expr inh 10.9% and DRD3 agonist 49.8*.
Screening O=C(O)c1cc2cc(Cl)ccc2oc1=O returned ATXN viability inactive, TGFb SMAD3 inh 10.4%, ATXN2 expr inh 10.6%, DRD3 antagonist -27.6, HepG2 viability 3.6% and DRD3 agonist 34.1*.
Screening COc1ccc(C(=O)NC2CCCN(Cc3ccc(Cl)cc3)C2)c(OC)c1 (stereo unspecified) returned ATXN viability inconclusive, TGFb SMAD3 inh inconclusive, ATXN2 expr inh inconclusive, DRD3 antagonist inconclusive, HepG2 viability -38.7% and DRD3 agonist -14.9.
Screening Cc1oc2ccc(O)c(CN(C)Cc3ccccc3)c2c1C(=O)Nc1cccc(C(F)(F)F)c1 returned TGFb SMAD3 inh inconclusive, HepG2 viability 10µM* and DRD3 agonist -12.5.
Screening Cc1cc(C)c2oc(-c3ccc(C)c(NC(=O)/C=C/c4ccco4)c3)nc2c1 returned ATXN viability inactive, TGFb SMAD3 inh inconclusive, ATXN2 expr inh 14.5%, HepG2 viability -36.6% and DRD3 agonist 4.5.
For COc1cccc(/C=N/Nc2nnc(C)n2N)c1O the results were ATXN viability inactive, TGFb SMAD3 inh 7.94µM*, ATXN2 expr inh -0.5%, DRD3 antagonist -10.4, HepG2 viability -154.2% and DRD3 agonist -6.0.
For CNC(=S)N/N=C/c1ccccc1Cl the results were ATXN viability inactive, TGFb SMAD3 inh 6.1%, ATXN2 expr inh 10.7%, DRD3 antagonist -5.0, HepG2 viability 4.1% and DRD3 agonist 0.6.
Screening C[C@@H](CN1CCC[C@H]1CN1C(N)=NC[C@@H]1Cc1ccccc1)N1C[C@@H](Cc2ccccc2)N(CCc2ccc(Cl)c(Cl)c2)C1=N returned ATXN viability inactive, TGFb SMAD3 inh 5.7%, ATXN2 expr inh -0.6%, DRD3 antagonist -53.1*, HepG2 viability 3.6% and DRD3 agonist -48.4.
For CCOC(=O)C(CC)/C(C)=N/NC(=O)c1ccc([N+](=O)[O-])cc1 (stereo unspecified) the results were ATXN viability inactive, TGFb SMAD3 inh -3.1%, ATXN2 expr inh -11.0%, DRD3 antagonist -64.5*, HepG2 viability 8.0% and DRD3 agonist -4.5.
Screening CC1(c2nnc(-c3ccccc3)o2)CC(c2ccc([N+](=O)[O-])cc2)=NO1 (stereo unspecified) returned ATXN viability inconclusive, TGFb SMAD3 inh 21.4%, ATXN2 expr inh -34.2%, DRD3 antagonist 37.0, HepG2 viability 1.8% and DRD3 agonist 37.4*.
O=C(C1CC1)N1CCN(Cc2ccccc2)CC1 was read as ATXN viability inactive, TGFb SMAD3 inh -14.0%, ATXN2 expr inh -10.1%, DRD3 antagonist -1.6, HepG2 viability 0.0% and DRD3 agonist -1.2.
For CC(=O)Nc1ccn(C2OC(C(COC(C)=O)NC(=O)C(C)NC(=O)OC(C)(C)C)C(OC(C)=O)C2OC(C)=O)c(=O)n1 (stereo unspecified) the results were TGFb SMAD3 inh 0.3% and HepG2 viability -3.8%.
For Cc1c(Cl)cccc1NS(=O)(=O)c1ccc(-c2cnc(C3CC3)o2)cc1 the results were ATXN viability inconclusive, TGFb SMAD3 inh 2.82µM*, ATXN2 expr inh 0.0%, HepG2 viability -109.0% and DRD3 agonist -12.8.
Screening COc1ccc(C(C)(C)C)cc1NC(=O)COC(=O)c1cnc(C)cn1 returned ATXN viability inactive, TGFb SMAD3 inh -3.6%, ATXN2 expr inh 1.6%, DRD3 antagonist -64.7*, HepG2 viability -12.1% and DRD3 agonist -12.8.
